High-throughput results deposited in PubChem BioAssay by Sanford-Burnham Center for Chemical Genomics.
Mdm2 MdmX PPI: inhibitors of human Mdm2-MdmX association, primary screen, cell-based, luminescence, split luciferase, SaOS-2, uHTS; Protein Mdm4 (Homo sapiens) + E3 ubiquitin-protein ligase Mdm2 (Homo sapiens), …; SaOS-2 split-luciferase Mdm2/MdmX complementation; 330,000 tested, 3% active; inhibition, % at 8 µM;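 active = inhibition of at least 50% at 8 µM in the primary screen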
Target sequence (O15151 whole entry, looked up): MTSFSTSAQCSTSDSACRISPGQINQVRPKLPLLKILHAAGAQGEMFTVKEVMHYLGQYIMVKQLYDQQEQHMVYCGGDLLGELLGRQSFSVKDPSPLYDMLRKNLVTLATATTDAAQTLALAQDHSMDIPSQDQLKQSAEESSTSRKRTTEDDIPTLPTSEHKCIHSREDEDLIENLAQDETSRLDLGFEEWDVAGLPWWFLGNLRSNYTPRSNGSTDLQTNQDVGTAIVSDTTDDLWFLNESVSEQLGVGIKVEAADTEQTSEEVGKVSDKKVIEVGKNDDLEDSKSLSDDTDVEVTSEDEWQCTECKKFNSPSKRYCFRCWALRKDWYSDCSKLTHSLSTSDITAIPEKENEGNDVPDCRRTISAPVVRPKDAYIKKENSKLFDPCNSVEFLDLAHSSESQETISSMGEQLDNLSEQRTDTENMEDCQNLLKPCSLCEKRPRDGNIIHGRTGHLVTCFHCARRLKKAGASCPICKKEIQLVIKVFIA
Target sequence (Q00987 whole entry, looked up): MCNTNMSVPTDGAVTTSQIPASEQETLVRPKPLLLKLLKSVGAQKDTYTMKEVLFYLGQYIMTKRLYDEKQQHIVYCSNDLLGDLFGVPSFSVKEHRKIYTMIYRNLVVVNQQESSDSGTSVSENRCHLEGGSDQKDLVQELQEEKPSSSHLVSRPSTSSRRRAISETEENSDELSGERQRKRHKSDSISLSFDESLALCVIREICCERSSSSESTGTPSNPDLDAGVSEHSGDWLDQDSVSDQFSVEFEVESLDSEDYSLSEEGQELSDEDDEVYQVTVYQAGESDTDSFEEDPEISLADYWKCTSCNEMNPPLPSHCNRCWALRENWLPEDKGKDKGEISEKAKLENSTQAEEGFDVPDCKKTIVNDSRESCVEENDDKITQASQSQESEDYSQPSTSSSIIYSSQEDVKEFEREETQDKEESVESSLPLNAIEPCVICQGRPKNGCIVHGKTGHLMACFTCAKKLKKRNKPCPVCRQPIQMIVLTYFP
TIM10 inh: growth inhibitors of isogenic TIM10 control yeast, primary screen, counter-screen for tim10-1 yeast inhibitor project, luminescence, uHTS; S. cerevisiae TIM10 strain growth, BacTiter-Glo luminescence, 24 h; inhibition, % at 10 µM; 330,000 tested, 1.4% active; AID 463195, 2010;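 active = inhibition of 40% or more at the single tested concentration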;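 also: wild-type TIM10 isogenic control strain grown at permissive 25 °C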
tim23-1 inh: growth inhibitors of tim23-1 mutant yeast, primary screen, luminescence, uHTS. 330,000 tested, 1.3% active. inhibition, % at 20 µM. AID 463212, 2010. S. cerevisiae tim23-1 growth, BacTiter-Glo luminescence, 24 h;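 active = growth inhibition of the mutant yeast at or above 50%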;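 also: temperature-sensitive mutant grown at 25 °C; plate controls were DMSO-treated mutant yeast for no effect and medium wells lacking yeast for full effect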
MPTP block: mitochondrial permeability transition pore inhibitors, primary screen, biochemical, isolated mouse mitochondria, absorbance; Ca2+ swelling absorbance, 30 min; 360,000 tested, 1.4% active; inhibition, % at 10 µM; AID 602449, 2012;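 active = inhibition of 50% or more, scaled per plate between neutral and stimulator controls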;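 also: 0% = DMSO wells given calcium and 100% = 1 mM EGTA wells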
tim10-1 inh: growth inhibitors of tim10-1 mutant yeast, primary screen, luminescence, uHTS; S. cerevisiae tim10-1 ts strain growth, BacTiter-Glo, 24 h; inhibition, % at 20 µM; 330,000 tested, 2.2% active;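 active = inhibition of at least 40%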;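 also: mutant grown at 25 °C; 0% = DMSO wells with yeast and 100% = wells holding no yeast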
tim10-1 conf: growth inhibitors of tim10-1 mutant yeast, confirmation, single concentration, luminescence, S. cerevisiae; shares compounds with tim10-1 inh; S. cerevisiae tim10-1 ts strain growth, BacTiter-Glo, 24 h; inhibition, % at 20 µM; 7,400 tested, 56% active; AID 463213, 2010;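 active = inhibition of yeast growth at or above a set limit in either of two repeat tests at 20 µM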;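 also: tim10-1 mutant grown at permissive 25 °C to find synthetic lethal compounds; 0% = DMSO yeast wells and 100% = medium wells without yeast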
tim10 confirm: growth inhibitors of wild-type TIM10 yeast, confirmation, counter-screen for tim10-1 synthetic lethality project, single concentration, luminescence, S. cerevisiae. shares compounds with TIM10 inh. S. cerevisiae tim10 strain growth, BacTiter-Glo luminescence, 24 h. inhibition, % at 10 µM. 4,600 tested, 63% active. AID 463215, 2010;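 active = inhibition of yeast growth at or above a set limit in either of two replicates at 10 µM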;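 also: this counterscreen used the strain with wild-type TIM10; 0% = yeast with DMSO and 100% = medium wells lacking yeast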
tim23-1 conf: tim23-1 mutant yeast growth inhibitors, confirmation, luminescence, single concentration | inhibition, % at 20 µM | shares compounds with tim23-1 inh | 4,400 tested, 83% active | AID 463218, 2010 | S. cerevisiae tim23-1 growth, BacTiter-Glo luminescence, 24 h;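 active = inhibition above about 39% in either of two replicate wells at 20 µM, limit read from the data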;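 also: temperature-sensitive tim23-1 mutant grown at 25 °C; 0% = DMSO wells with yeast and 100% = medium wells without yeast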
Mdm2 MdmX conf: Mdm2-MdmX complex disruptors, retested hits, confirmation, luminescence, single concentration | shares compounds with Mdm2 MdmX PPI | Mdm2-MdmX binding, luminescent assay | inhibition, % at 8 µM | 10,000 tested, 55% active | AID 489028, 2010; in the data active = inhibition above about 40%
Full FLuc ctr: full-length luciferase signal inhibition, confirmation, counter-screen for Mdm2/MdmX interaction inhibitor project, cell-based, single concentration, SaOS-2; inhibition, % at 8 µM; shares compounds with Mdm2 MdmX PPI; AID 504607, 2011; 6,200 tested, 77% active; SaOS-2 full-length luciferase counterscreen, luminescence;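 active = mean inhibition at 8 µM reaching about 37%, which flags the compound as non-specific, limit read from the data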;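 also: p53-null SaOS-2 cells with luciferase driven by a doxycycline-inducible promoter; compound on cells about two nights before reading with doxycycline added after day one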
* = called active by the depositor; . = no result given. This is a sample that favours compounds with a hit; in the whole collection about 6.3% have one here.

SMILES | Mdm2 MdmX PPI | TIM10 inh | tim23-1 inh | MPTP block | tim10-1 inh | tim10-1 conf | tim10 confirm | Mdm2 MdmX conf | Full FLuc ctr | others
COc1cc(/C=C/C(=O)N2CCC=CC2=O)cc(OC)c1OC | 100* | 57* | 59* | 0 | 58* | 40* | 45* | 63* | 27 | tim23-1 conf=54*
Cc1c(C=O)c(C=O)c(C)n1Cc1ccccc1 | 86* | 17 | 39 | 1 | 42* | 21 | . | 86* | 31
COc1cc(/C=C/C(=O)c2ccc(Cl)s2)cc(OC)c1O | 65* | 43* | 67* | 3 | 62* | 59* | 44* | 51* | 45* | tim23-1 conf=53*
O=C(Nc1ccc(F)cc1F)N1CCCN(c2ccc([N+](=O)[O-])cn2)CC1 | 2 | 10 | 15 | 2 | -1 | . | . | . | .
CNC(=O)C1Cc2c(-c3ccc(Cl)cc3)ccnc2O1 (stereo unspecified) | . | . | . | 1 | . | . | . | . | .
O=C(c1ccc(S(=O)(=O)Cc2cc(F)ccc2F)c([N+](=O)[O-])c1)N1CCOCC1 | . | . | . | 0 | . | . | . | . | .
CCCOc1ccc(/C=c2\sc3ncnn3c2=O)cc1 | 13 | 19 | 47 | 0 | 32 | . | . | . | .
COc1cc2c(cc1OC)/C(=C/C(=O)OCc1ccccc1)OC2 | . | . | . | -1 | . | . | . | . | .
Cc1cc(C)cc(C(=O)O/N=C(\N)c2ccc(Br)cc2)c1 | 100* | 35 | 9 | 0 | 40* | 31* | . | 78* | 90*
Cc1nc([N+](=O)[O-])c(Br)n1CC(=O)c1ccc2ccccc2c1 | 87* | 54* | 35 | 1 | 59* | 67* | 55* | 23 | .
O=C(c1ccc(Cl)cc1Cl)c1ncc(C(F)(F)F)cc1Cl | -9 | 6 | -8 | 3 | 14 | . | . | . | .
CCOc1ccc(OCCC(=O)OCC(=O)Nc2cc(OCC)c(N3CCOCC3)cc2OCC)cc1 | 50* | 28 | 49 | -1 | 46* | 31 | . | 44* | 54*
O=C(COC(=O)c1ccc([N+](=O)[O-])o1)Nc1cccc(S(=O)(=O)N2CCCCC2)c1 | 21 | 16 | -13 | 0 | 14 | . | . | . | .
CC1/C(=N/O)CC(c2ccccc2)NC1c1ccccc1 (stereo unspecified) | -13 | -15 | -23 | 2 | 7 | . | . | . | .
Cc1sc(NC(=O)CCl)c(C(=O)c2ccccc2)c1C | 54* | 46* | 52* | 4 | 43* | 39* | 9 | 4 | . | tim23-1 conf=38*
O=C(/C=C/c1cccc([N+](=O)[O-])c1)c1cccs1 | 74* | 69* | 52* | 2 | 57* | 52* | 72* | 57* | 74* | tim23-1 conf=49*
CCC(C)N(CC(=O)Nc1cccc(C)c1C)C(=O)CCl (stereo unspecified) | 100* | 54* | 45 | 0 | 53* | 47* | 46* | 99* | 52*
CCC(C)Nc1nc(N)c([N+](=O)[O-])c(Nc2cc(OC)ccc2OC)n1 (stereo unspecified) | 69* | 32 | 38 | 8 | 40* | 15 | . | 19 | .
CCN1CCN(Cc2ccc(NC(=O)c3cc(NC(=O)c4nccnc4N)cc(OC)c3)cc2C(F)(F)F)CC1 | 37 | -3 | 3 | -1 | 1 | . | . | . | .
COc1cc(C(C[N+](=O)[O-])c2c(-c3ccccc3)cc3ccccn23)cc(OC)c1OC (stereo unspecified) | 55* | 34 | 54* | 0 | 41* | 33* | . | 15 | . | tim23-1 conf=69*
CC(C)Cn1c(N)c(C(=O)CSc2ncccn2)c(=O)n(C)c1=O | 25 | 2 | 11 | 0 | -2 | . | . | . | .
C/C=C/c1cccc(-c2nc(C(=O)NC3CCCC3)cc3c2[C@@H](CCO)N(S(=O)C(C)(C)C)C3)c1 (stereo partly specified) | . | . | . | 1 | . | . | . | . | .
Oc1c(Cl)cc(Cl)cc1C1Nc2ccccc2-n2cccc21 (stereo unspecified) | -13 | 21 | 15 | 3 | 4 | . | . | . | .
Nc1ccc2c(c1)C(=O)C(=O)c1ccccc1-2 | 98* | 94* | 73* | 3 | 92* | 92* | 99* | 99* | 1 | tim23-1 conf=69*
COc1cccc(C(C[N+](=O)[O-])c2c(C)[nH]n(-c3ccccc3)c2=O)c1 (stereo unspecified) | 65* | 62* | 27 | 1 | 51* | 64* | 89* | 25 | .
SMILES | Mdm2 MdmX PPI | TIM10 inh | tim23-1 inh | MPTP block | tim10-1 inh | tim10-1 conf | tim10 confirm | Mdm2 MdmX conf | Full FLuc ctr | others
N#C/C(=C\c1c(Cl)cccc1Cl)c1nc2ccccc2o1 | 82* | 40* | 62* | 0 | 73* | 75* | -15 | 36 | . | tim23-1 conf=74*
CN1CCc2c(OCC(=O)N3N=C(c4cccs4)CC3c3ccc(F)cc3)cccc2C1=O (stereo unspecified) | 29 | 40 | 43 | 3 | 30 | . | -26 | . | .
Cc1nn(Cc2ccc(Cl)cc2)c(C)c1NC(=O)Cn1nc([N+](=O)[O-])c(Cl)c1C | 36 | 10 | 23 | -1 | 14 | . | . | . | .
N/C(=N\OC(=O)c1ccc([N+](=O)[O-])cc1)c1ccc(Br)cc1 | -24 | 10 | 32 | -1 | 9 | . | . | . | .
COc1ccc(C(C#N)c2ccc(Cl)nn2)cc1 (stereo unspecified) | 5 | 4 | -5 | -2 | -1 | . | . | . | .
COc1cc2c(cc1OC)C(=NO)CCCC2 | . | . | . | 0 | . | . | . | . | .
CO[C@@H]1CN(C)C(=O)c2cc(NC(=O)Nc3cc(F)ccc3F)ccc2OC[C@H](C)N(C(=O)c2cnccn2)C[C@@H]1C | . | . | . | -1 | . | . | . | . | .
O=C(OCc1cn([C@H]2C[C@H](c3ccc(Cl)cc3)N(C(=O)c3cccs3)C[C@@H]2O)nn1)c1ccccc1 | . | . | . | -1 | . | . | . | . | .
COc1ccc(NC(=O)N(C)C[C@@H]2OCc3cnnn3CCCC(=O)N([C@H](C)CO)C[C@@H]2C)cc1 | . | . | . | -1 | . | . | . | . | .
OCc1cccc(-c2csc(C(O)c3ccccc3)n2)c1 (stereo unspecified) | . | . | . | 0 | . | . | . | . | .
O=C(NCC1CC1)c1ccc2sc([C@@H]3O[C@H](CO)[C@H](O)[C@H](O)[C@H]3O)nc2c1 | . | . | . | 0 | . | . | . | . | .
CCCCCCCCN1C(=O)[C@H](CC(=O)N2CCN(C(=O)OCC)CC2)C[C@@]2(C(=O)OCC)CCCC=C12 | . | . | . | -2 | . | . | . | . | .
